Assay results reported in PubChem BioAssay (NCI).
Compounds without any hit were thinned out: in the full panel of roughly 83,000, 20% have a hit.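 Interpretation: 100, growth as untreated; towards 0, rising growth inhibition; 0, no net growth; 0 to -100, cell death. Compounds scoring below 10 were considered active.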 Unmarked numbers belong to inactive results. The source made the active and inactive calls.

Tested on: HL-60(TB) leukemia
Experiment: NCI-60 one-dose screen, 48 h (100 = growth as untreated, 0 = no growth, -100 = all killed)
Details: 10 µM unless noted

| Structure (SMILES) | growth |
| --- | --- |
| Cc1ccc(S(=O)(=O)N/N=C2\CCCc3ccccc32)cc1 | 80.4% |
| Cc1cc(C(=O)/C=C/c2ccc[nH]2)ccc1-n1ccc(C(F)(F)F)n1 | -21% (active) |
| O=C(Nc1ccc(-n2cc(-c3ccncc3)c(-c3ccc(O)c(Cl)c3)n2)cc1)c1cc(C(F)(F)F)cc(C(F)(F)F)c1 | 84.4% |
| O=c1oc2ccc(-c3ccc(F)cc3F)cc2c(=O)n1-c1cccc(C(F)(F)F)c1 | -33.3% (active) |
| Cc1ccc(S(=O)(=O)Nn2c3c(cc(-c4nc5ccccc5s4)c2=O)CCCCCC3)cc1 | 102% |
| CN(CCCNC(=O)CCOCCOCCOCCNC(=O)Cc1ccc2ccc3cccc4ccc1c2c34)CCCNc1cc(-c2ccc3ccccc3c2)nc2ccccc12 | -77.6% (active) |
| CCOc1cc(/C=N\NC(=O)N/N=C/c2ccc(O)c(OCC)c2)ccc1O | -22.2% (active) |
| CSc1nc(N)c2c(n1)N(C)C=NS2(=O)=O | 124% |
| CCN1C(=O)/C(=C/C(=O)OC)S/C1=N\NC(=O)c1cc2ccc1/C=C\c1ccc(cc1)/C=C\2 | 88.4% |
| O=C(NCc1ccc(Cn2c(=O)sn(-c3ccc(Cl)cc3)c2=O)cc1)OCc1ccc2c(Cl)cc(Cl)c(O)c2n1 | 56.3% |
| CCOC(=O)c1cc(C(=O)c2cc(OC)cc(OC)c2)n2ccccc12 | -13.9% (active) |
| CCCC1CCCCN1C(=O)OCC(C)C (stereo not given) | 107% |
| CC1(C)[C@H](O)CC[C@]2(C)[C@@H]1CC[C@@]13C[C@@H](CC[C@H]12)[C@@](O)(CO)C3 | 106% |
| C=CC(=O)Nc1cc(Nc2nccc(-c3cn(C)c4ccccc34)n2)c(OC)cc1N(C)CCN(C)C | -65.8% (active) |
| COc1cc(/C=C\c2cc(OC)c(OC)c(OC)c2)cc(N)c1OC | 48.8% |
| Oc1ccccc1/C=N/N1CCCCCC1 | 86.7% |
| O=[N+]([O-])c1ccc(N2c3ccncc3Sc3ccncc32)cc1 | 102% |
| O=S(=O)(NCCNc1nccc(-c2c(-c3ccc(F)cc3)nc3sccn23)n1)c1ccc2ccccc2c1 | 88.1% |
| O=C(/C=C/c1ccc(Cl)cc1)c1ccc(Nc2nc(NCCO)nc(Nc3ccc(Cl)cc3)n2)cc1 | 99.4% |
| CCOC(=O)CSc1c([N+](=O)[O-])ncn1C | 91.4% |

| Structure (SMILES) | growth |
| --- | --- |
| O=C(N/N=C(\CS(=O)(=O)c1ccccc1)c1cc2ccccc2oc1=O)c1ccccc1 | 105% |
| O=C1NC(=Nc2ccc(O)cc2)S/C1=C\c1cccs1 | -4.12% (active) |
| COc1cc(-c2csc(NC(=O)Nc3ccc(C(F)(F)F)cc3)n2)cc(OC)c1OC | -13.8% (active) |
| COc1ccc(/C=C/C(=O)c2ccc([N+](=O)[O-])cc2)cc1 | 82% |
| Cc1cccc(C(=O)O)n1 | 78.1% |
| C/C=C/C1=CN2C(=O)c3cc(OC4OC(C)C(NC)C(C)(O)C4O)c(C)c(O)c3N=C[C@@H]2C1 (stereo not given in full) | -4.33% (active) |
| Cc1cc2c(cc1C)Nc1sc(NC(=O)CN3CCN(C)CC3)nc1C(=O)N2 | 83.3% |
| COc1ccc(-c2cc(=O)c3c(OC)c4ccoc4c(/C=C/C=O)c3o2)cc1 | -3.36% (active) |
| COc1cccc(NC(=O)c2sc3nc(C)c(C(=O)c4ccccc4)cc3c2N)c1 | 93.5% |
| OCC1OC(n2cnc3c(N/N=C\c4ccccn4)ncnc32)C(O)C1O (stereo not given) | 6.17% (active) |
| Nc1nc(N)c2c(ccc3c2ccn3Cc2cccc([N+](=O)[O-])c2)n1 | 8.38% (active) |
| O=C(Nc1cccc(Cl)c1)c1ccc(Cl)cc1Cl | 92% |
| COc1ccc(/C=C2\CCCC3=C2NC(N)=NC3c2ccc(OC)cc2)cc1 (stereo not given) | 67.8% |
| Nc1c(C(=O)Nc2ccccc2)sc2nc3c(cc12)CCC3 | 60.9% |
| CC(=O)OC(c1ccccc1)C1CCOC1=O (stereo not given) | 113% |
| O=C1CC(c2nc3ccccc3[nH]2)CN1C1CCCCC1 (stereo not given) | 101% |
| Cc1oc2c(Cc3ccc(NC(=O)c4ccc(Cl)cc4)cc3)ncnc2c1C(=O)NO | 87.9% |
| COc1cc(C[C@H]2COc3cc(O)cc(O)c3C2=O)ccc1O | -35.5% (active) |
| COc1cc(NN=C(c2ccc(O)cc2)c2ccc(O)cc2)c([N+](=O)[O-])cc1[N+](=O)[O-] | 133% |
| c1ccc(-c2cn3ccnc3c(-c3ccc4c(c3)ncn4C3CCCCC3)n2)cc1 | 80.7% |
